# Test results as given in PubChem BioAssay (EPA / NIEHS).
# Where a structure was tested more than once in an assay, its records may differ in their call. The source made the active and inactive calls. Rule for the calls: active = hit-call score of the fitted dose curve at least 0.9, where 1 is the maximum; inactive = score below 0.9.
# Assays:
# [1] = APR_HepG2_P-H2AX_72hr: Apredica 72-hour HepG2 Assay for H2AX Phosphorylation (AID 2282916); conditions: imaging, actives raise or lower the signal;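 note: phospho-histone H2A.x immunostain intensity per cell marking DNA damage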
# Outline: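 HepG2 human liver cells were exposed for 72 hr to compounds at 0.39–200 uM (10 concentrations, duplicate per plate) in 0.5% v/v DMSO. Fixed, permeabilized cells were immunolabeled for phospho-histone H2A.x with Hoechst 33342 and imaged by HCS fluorescence; bidirectional fit versus DMSO.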
# [2] = APR_HepG2_MitoMembPot_72hr: Apredica 72-hour HepG2 Assay for Mitochondrial Membrane Potential (AID 2282917); conditions: imaging, actives raise or lower the signal
# Outline: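 HepG2 cells exposed 72 h to compounds at 0.39–200 uM (0.5% v/v DMSO, duplicates); MitoTracker Red CMXRos 250 nM loaded 30 min before 3.7% formaldehyde fixation, imaged by HCS fluorescence. Bidirectional fit versus DMSO.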
# [3] = APR_HepG2_MitoticArrest_72hr: Apredica 72-hour HepG2 Assay for Mitotic Arrest (AID 2282918); conditions: high-content imaging, actives raise or lower the signal
# Outline: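 Read-out is phospho-histone H3 immunofluorescence with Hoechst nuclear segmentation, imaged at 20x. Human HepG2 liver cells received ten concentrations (0.39–200 uM, final DMSO 0.5% v/v) for 72 hr before fixation. Gain or loss of signal was fitted relative to DMSO.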
# [4] = APR_HepG2_MicrotubuleCSK_72hr: Apredica 72-hour HepG2 Assay for Microtubule CSK Stabilty (AID 2282919); conditions: HepG2 microtubule cytoskeleton, high-content imaging, actives raise or lower the signal
# Outline: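 HepG2 human liver cells were dosed for 72 h at ten concentrations from 0.39 to 200 uM in duplicate (0.5% v/v DMSO final). Fixed, permeabilized cells were immunostained for alpha-tubulin (Cy5) with a Hoechst counterstain and imaged at 20x.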
# [5] = APR_HepG2_StressKinase_72hr: Apredica 72-hour HepG2 Assay for Stress Kinase (AID 2282921); conditions: HepG2 stress kinase (phospho-c-Jun) imaging, actives raise or lower the signal
# Outline: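 Cells were exposed for 72 h to ten concentrations (0.39–200 uM, duplicate) at 0.5% v/v DMSO final, then fixed with 3.7% formaldehyde, permeabilized and immunostained for phospho-c-Jun (Cy3 secondary) with Hoechst nuclear counterstain.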
# [6] = APR_HepG2_StressKinase_24hr: Apredica 24-hour HepG2 Assay for Stress Kinase (AID 2282922); conditions: HepG2 stress kinase (phospho-c-Jun) imaging, actives raise or lower the signal
# Outline: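 HepG2 cells exposed 24 hr to compound at 0.39–200 uM (10 concentrations, duplicate), 0.5% v/v DMSO final. Fixed in 3.7% formaldehyde, permeabilized with Triton X-100, immunolabeled for phospho-c-Jun with Hoechst 33342; HCS fluorescence imaging, bidirectional fit versus DMSO.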
# [7] = APR_HepG2_MitoMass_72hr: Apredica 72-hour HepG2 Assay for Mitochondrial Mass (AID 2282924); conditions: high-content imaging, actives raise or lower the signal;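 note: MitoTracker Red CMXRos stain intensity per cell imaged as mitochondrial mass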
# Outline: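 HepG2 cells were exposed for 72 hr to compounds at 0.39–200 uM (ten concentrations, duplicate, 0.5% v/v DMSO final). Live cells were stained with 250 nM MitoTracker Red CMXRos for 30 min, then fixed in 3.7% formaldehyde and imaged by HCS fluorescence.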
# [8] = APR_HepG2_NuclearSize_72hr: Apredica 72-hour HepG2 Assay for Nuclear Size (AID 2282925); conditions: high-content imaging, actives raise or lower the signal
# Outline: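 HepG2 cells were exposed to compounds at ten concentrations from 0.39 to 200 uM (duplicate, 0.5% DMSO final) for 72 hr. After fixation in 3.7% formaldehyde, nuclei were stained with Hoechst 33342 (2 ug/mL) and imaged at 20x.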
# [9] = ATG_CRE_CIS: Attagene CIS-FACTORIAL HepG2 Assay for human cAMP Responsive Element (CRE) binding protein 3 (AID 2282926); conditions: HepG2 CRE cis-reporter, Attagene multiplexed mRNA; actives raise or lower the signal
# Outline: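 Human liver HepG2, transient MRTU transfection, 24 h compound exposure. Total RNA → oligo(dT) RT → PCR → 6-FAM primer extension → HpaI cut → CE. Activity called both directions vs DMSO.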
# [10] = target: CCAAT/enhancer-binding protein beta (Homo sapiens) (UniProt P17676); assay: ATG_C_EBP_CIS: Attagene CIS-FACTORIAL HepG2 Assay for human CCAAT/Enhancer Binding Protein (C/EBP) beta (AID 2282927); conditions: HepG2 Attagene cis-factorial transcription factor reporter; actives raise or lower the signal
# Chain of CCAAT/enhancer-binding protein beta (Homo sapiens) (P17676 whole entry, looked up, the tested form may be a part): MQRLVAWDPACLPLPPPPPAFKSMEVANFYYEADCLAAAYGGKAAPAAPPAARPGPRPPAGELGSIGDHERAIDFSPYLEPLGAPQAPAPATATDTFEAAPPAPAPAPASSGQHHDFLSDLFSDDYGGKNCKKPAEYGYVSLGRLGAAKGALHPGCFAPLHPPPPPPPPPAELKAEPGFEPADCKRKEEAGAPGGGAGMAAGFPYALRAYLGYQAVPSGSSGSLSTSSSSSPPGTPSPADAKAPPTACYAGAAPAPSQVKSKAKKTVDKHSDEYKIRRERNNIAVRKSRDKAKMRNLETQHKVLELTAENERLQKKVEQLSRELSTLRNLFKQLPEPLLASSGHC
# Outline: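 Chemical-treated HepG2 cells (24 h) bearing cis-regulated reporter constructs were processed for total RNA, then reverse transcription, PCR amplification, fluorescent primer extension and fragment analysis; gain- and loss-of-signal were fitted against DMSO.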
# [11] = ATG_CMV_CIS: Attagene CIS-FACTORIAL HepG2 Assay for human CMV (Internal Marker) (AID 2282928); conditions: HepG2 CMV promoter reporter, transcription factor profiling; actives raise or lower the signal;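 note: endpoint acts as a background internal control marker rather than a target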
# Outline: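 CMV internal-marker background readout in transiently transfected HepG2 cells bearing cis-regulated reporter units. Reporter mRNA is measured 24 h after dosing by RT-PCR and capillary electrophoresis, with bidirectional fitting against DMSO.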
# [12] = ATG_DR4_LXR_CIS: Attagene CIS-FACTORIAL HepG2 Assay for human Liver X Receptor (LXR), DR4 submotif (AID 2282929); conditions: HepG2 Attagene DR4 cis-reporter, mRNA transcription; actives raise or lower the signal
# Outline: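 Total RNA from 24 h-treated, MRTU-transfected HepG2 cells underwent reverse transcription, PCR, fluorescent primer extension and restriction digestion before capillary electrophoresis. Both increases and decreases in reporter signal were fitted against DMSO.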
# [13] = ATG_AP_1_CIS: Attagene CIS-FACTORIAL HepG2 Assay for human Activator Protein 1 (AP-1) (AID 2282931); conditions: HepG2 Attagene cis-factorial AP-1 reporter mRNA; actives raise or lower the signal
# Outline: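 HepG2, transient cis-reporter transfection; 24 h; readout RT-PCR/CE fluorescence; DMSO baseline, gain and loss fitted.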
# [14] = ATG_AP_2_CIS: Attagene CIS-FACTORIAL HepG2 Assay for human Activator Protein 2 (AP-2) (AID 2282932); conditions: HepG2 AP-2 cis-reporter, Attagene transcription factor profiling; actives raise or lower the signal
# Outline: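 HepG2 cells were transiently transfected with multiple cis-promoter reporter transcription units and dosed for 24 h. Reporter mRNA was measured by RT-PCR with capillary electrophoresis fluorescence; bidirectional fits relative to DMSO baseline.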
# [15] = ATG_BRE_CIS: Attagene CIS-FACTORIAL HepG2 Assay for human Bone Morphogenetic Protein (BMP) Response Element (BRE) (AID 2282933); conditions: HepG2 BMP response element reporter, Attagene transcription factor profiling; actives raise or lower the signal
# Outline: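 Multiplexed cis-reporter assay, HepG2, 24 h exposure. mRNA from reporter units quantified via RT-PCR/CE; DMSO baseline; bidirectional curve fit.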
# [16] = target: Retinoic acid receptor alpha (Homo sapiens) (UniProt P10276); assay: ATG_DR5_RAR_CIS: Attagene CIS-FACTORIAL HepG2 Assay for human Retinoic Acid Receptor Alpha (RARE), DR5 submotif (AID 2282934); conditions: HepG2 Attagene cis-factorial RARE DR5 reporter, mRNA; actives raise or lower the signal
# Chain of Retinoic acid receptor alpha (Homo sapiens) (P10276 whole entry, looked up): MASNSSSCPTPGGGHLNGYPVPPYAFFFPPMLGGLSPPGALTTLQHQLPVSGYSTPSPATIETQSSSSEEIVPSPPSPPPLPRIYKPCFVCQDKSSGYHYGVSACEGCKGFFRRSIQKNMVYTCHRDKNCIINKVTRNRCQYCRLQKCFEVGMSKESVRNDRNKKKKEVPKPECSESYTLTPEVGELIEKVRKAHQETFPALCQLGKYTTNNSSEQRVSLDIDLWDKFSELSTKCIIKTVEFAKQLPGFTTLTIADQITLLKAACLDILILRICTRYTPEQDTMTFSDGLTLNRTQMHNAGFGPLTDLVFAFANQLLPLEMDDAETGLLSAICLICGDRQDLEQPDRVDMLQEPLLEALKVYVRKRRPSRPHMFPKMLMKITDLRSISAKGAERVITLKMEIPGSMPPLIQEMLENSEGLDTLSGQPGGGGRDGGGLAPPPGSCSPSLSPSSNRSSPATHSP
# Outline: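 Transfected HepG2 reporter cells are exposed to chemicals for 24 h. Then RNA is extracted and the DR5 element reporter transcript is measured by RT-PCR and capillary electrophoresis, with bidirectional curve fitting relative to DMSO.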
# [17] = target: Transcription factor E2F1 (Homo sapiens) (UniProt Q01094); assay: ATG_E2F_CIS: Attagene CIS-FACTORIAL HepG2 Assay for human E2F Transcription Factor 1 (AID 2282935); conditions: HepG2 Attagene cis-reporter, E2F reporter RNA transcripts; actives raise or lower the signal
# Chain of Transcription factor E2F1 (Homo sapiens) (Q01094 whole entry, looked up): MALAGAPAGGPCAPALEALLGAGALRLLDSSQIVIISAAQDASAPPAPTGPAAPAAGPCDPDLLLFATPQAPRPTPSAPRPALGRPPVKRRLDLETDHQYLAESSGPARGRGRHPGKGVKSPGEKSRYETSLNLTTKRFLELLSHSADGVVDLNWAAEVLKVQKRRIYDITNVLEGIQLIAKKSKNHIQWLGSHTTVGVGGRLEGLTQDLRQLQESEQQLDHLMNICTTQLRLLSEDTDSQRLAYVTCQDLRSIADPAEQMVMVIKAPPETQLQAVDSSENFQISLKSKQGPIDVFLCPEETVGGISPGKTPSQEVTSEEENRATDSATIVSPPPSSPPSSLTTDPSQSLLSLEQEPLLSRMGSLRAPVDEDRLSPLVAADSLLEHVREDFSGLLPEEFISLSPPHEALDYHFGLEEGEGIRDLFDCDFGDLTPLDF
# Outline: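 HepG2 cells transiently transfected with multiplexed cis-element reporter units, dosed for 24 h. Reporter mRNA measured by RT-PCR, 6-FAM primer-extension labeling, HpaI digestion and capillary electrophoresis; bidirectional fit versus DMSO baseline.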
# [18] = ATG_E_Box_CIS: Attagene CIS-FACTORIAL HepG2 Assay for human Enhancer Box (E-box) (AID 2282936); conditions: HepG2 E-box cis-reporter transcription, actives raise or lower the signal
# Outline: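 HepG2 cells transiently transfected with multiplexed cis-element reporter units sensing endogenous transcription factor activity; 24 h compound exposure. Reporter mRNA measured by RT-PCR, 6-FAM primer extension, HpaI digestion and capillary electrophoresis; bidirectional fit versus DMSO.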
# [19] = ATG_M_61_CIS: Attagene CIS-FACTORIAL HepG2 Assay for M61 Transcription Factor (Internal Marker) (AID 2282937); conditions: HepG2 Attagene CIS-FACTORIAL M61 internal marker reporter; actives raise or lower the signal
# Outline: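 Transfect HepG2 with MRTUs; dose 24 h; isolate RNA; reverse-transcribe with DNase I treatment; PCR-amplify, FAM-label and cut with HpaI for 2 h at 37 C; resolve by CE. Bidirectional fitting against DMSO.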
structure (smiles),measurement,setting,value
O=C(O)C(Cl)(Cl)Cl,outcome,[1],inactive
same,outcome,[2],inactive
same,AC50,[3],114 µM (active)
same,outcome,[3],inactive
same,outcome,[4],inactive
same,outcome,[5],inactive
same,outcome,[6],inactive
same,AC50,[7],162 µM (active)
same,outcome,[7],inactive
same,outcome,[8],inactive
same,outcome,[9],inactive
same,outcome,[10],inactive
same,outcome,[11],inactive
same,outcome,[12],inactive
same,outcome,[13],inactive
same,outcome,[14],inactive
same,outcome,[15],inactive
same,outcome,[16],inactive
same,outcome,[17],inactive
same,outcome,[18],inactive
same,outcome,[19],inactive
